Assay outcomes deposited in PubChem BioAssay by Johns Hopkins Ion Channel Center.
KCNQ2 inh – inhibitors of rat KCNQ2 potassium channel. B-score at 10 µM. O88943. AID 2156. CHO-K1 KCNQ2, FluxOR thallium flux, 20 min; active compounds read low. actives 1.1% (n = 310,000);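 active = fluorescence ratio B-score at most minus 3 library SDs, with starting brightness B-score within 2 library SDs, cut at about -5.5 in these data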
KCNQ2 pot – KCNQ2 (rat) channel potentiation. O88943. CHO-K1 KCNQ2, FluxOR thallium flux fluorescence; active compounds read high. B-score at 10 µM. actives 0.54% (n = 310,000);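 active = fluorescence ratio B-score at least 3 SD of library B-scores, with initial fluorescence B-score within 3 of them, cut at about 5.3 in these data; same plate scores as AID 2156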;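 note: B-score of peak minus minimum over baseline fluorescence ratio after K+ and Tl+ stimulus; positive B-score means potentiation of KCNQ2 with more thallium influx and brighter signal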
Kir21 conf inh – confirmation of mouse Kir2.1 potassium channel inhibitors | shares compounds with KCNQ2 pot | Tl flux remaining, % of negative control (active compounds read low), % at 10 µM | actives 41% (n = 2,300) | AID 2032 | Kir2.1-expressing cells, FluxOR thallium flux fluorescence; active compounds read low;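 active = Primary-screen hit whose thallium flux fell at least 3 control SD below untreated wells in both duplicates, with normal baseline fluorescence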
Target sequence (P35561 whole entry, looked up): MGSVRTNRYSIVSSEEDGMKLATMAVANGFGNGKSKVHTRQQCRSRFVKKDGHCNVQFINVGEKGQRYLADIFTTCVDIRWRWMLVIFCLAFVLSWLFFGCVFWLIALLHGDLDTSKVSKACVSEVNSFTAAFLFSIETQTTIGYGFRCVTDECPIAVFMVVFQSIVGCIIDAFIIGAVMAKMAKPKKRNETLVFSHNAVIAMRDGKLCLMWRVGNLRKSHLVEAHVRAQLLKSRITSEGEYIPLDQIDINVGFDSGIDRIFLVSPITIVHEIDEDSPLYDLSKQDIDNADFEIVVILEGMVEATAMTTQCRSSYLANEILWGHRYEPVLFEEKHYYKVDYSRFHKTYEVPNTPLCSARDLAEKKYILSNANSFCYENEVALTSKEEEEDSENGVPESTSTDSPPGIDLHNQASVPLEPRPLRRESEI
HEK293 Tl flux – parental HEK293 activity in Kir2.1 inhibitor counter-screen; shares compounds with KCNQ2 pot; parental HEK293 cells, FluxOR thallium flux fluorescence; 0% = unstimulated blank wells; FluxOR signal as % of negative control (100 = no effect), % at 10 µM; actives 19% (n = 2,300);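 active = dye signal at least 3 control SD above or below untreated wells in both duplicates, raw fluorescence within 3, either direction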;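 note: percent is based on the flux ratio of peak minus minimum fluorescence over baseline F0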
CHO-K1 ctr – alters thallium flux in parental CHO-K1 cells, KCNQ2 counter-screen; shares compounds with KCNQ2 pot; FluxOR thallium flux fluorescence; zero = vehicle mean+3SD, 100% = vehicle-minus-blank window; activity increase over 3SD of controls, % at 10 µM; actives 43% (n = 1,200);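 active = signal rise of at least 3 SD above the untreated control mean, in both duplicate wells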;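 note: counter screen of KCNQ2 potentiator hits so any rise reflects channel-independent effects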
KCNQ1 sel pot – selectivity of KCNQ2 potentiators: effect on human KCNQ1; CHO KCNQ1 stable, FluxOR thallium flux fluorescence; beyond 3SD, as % of vehicle-control signal; activation over 3SD threshold, % at 10 µM; shares compounds with KCNQ2 pot; actives 28% (n = 1,200);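 active = fluorescence ratio rise of at least 3 SD of vehicle wells above their mean, in both replicate wells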
KCNQ2 pot confirm – rat KCNQ2 channel potentiator confirmation | actives 68% (n = 1,200) | AID 2287 | shares compounds with KCNQ2 pot | potentiation, less the hit threshold, % at 10 µM | CHO-KCNQ2 cells, FluxOR thallium flux fluorescence;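 active = fluorescence ratio rising 3 SD or more over the vehicle control mean in both replicates, plus primary screen hit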;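 note: peak minus minimum thallium fluorescence divided by baseline after K/Tl stimulus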
Kir2-1 sel – tests whether KCNQ2 potentiators also affect mouse Kir2.1. shares compounds with KCNQ2 pot. HEK293 Kir2.1, FluxOR thallium flux fluorescence. activity over 3SD threshold, % at 10 µM. actives 2% (n = 1,200). AID 2345;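 active = fluorescence ratio rise of at least 3 SD above the vehicle-control mean, seen in both replicates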
KCNQ2 W236L pot – rat KCNQ2 W236L mutant potentiation by KCNQ2 potentiators. shares compounds with KCNQ2 pot. CHO KCNQ2-W236L, automated patch clamp current. current increase over 3SD of negative controls (%), active compounds read high, % at 25 µM. actives 10% (n = 940);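 active = current increase at least 3 SD of the untreated controls above them in both duplicate recordings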
Hits are given with their value; – = inactive; · = no result given. The list is not random: actives were taken first. Their share in the collection is about 1.6%.

SMILES | KCNQ2 inh | KCNQ2 pot | Kir21 conf inh | HEK293 Tl flux | others
CC(NC(=O)Nc1ccc(Cl)cc1)C1CCCO1 (configuration not stated) | – | · | · | ·
CCCCCCCOC(=O)C[N+](C)(C)CCOC1CC2CCC1(C)C2(C)C (configuration not stated) | – | · | 16% | –
Cc1ccc(OCC(=O)NCCCNC(=O)c2ccccn2)cc1 | – | – | · | ·
Cc1ccc(SCC(=O)Nc2nnc(-c3ccco3)o2)cc1 | – | 5.6 | · | · | CHO-K1 ctr=–;KCNQ1 sel pot=–;KCNQ2 pot confirm=–;Kir2-1 sel=–
CC1Cc2ccccc2N1S(=O)(=O)c1cnc(Cl)c(Br)c1 (configuration not stated) | – | – | · | ·
O=S(=O)(Oc1ccccc1/C=N/n1cnnc1)c1ccccc1 | – | – | · | ·
COc1ccc(C(=O)N(Cc2ccco2)Cc2cccs2)c(O)c1 | – | · | · | ·
Cc1cccc(OCC(O)Cn2c(=N)n(CCN3CCCCC3)c3ccccc32)c1 (configuration not stated) | – | · | · | ·
CC(C)CCN(Cc1ccco1)S(=O)(=O)c1csc(C(N)=O)c1 | – | · | 58% | –
COc1ccc(OC)c(N/C=C2/CCCCC2=O)c1 | – | · | · | ·
Cc1ccc(C)c(Cn2c3ccccc3c3cnn(CC(=O)NCCCN4CCCCC4)c(=O)c32)c1 | – | – | 60.5% | –
CC(C)CN(C(=O)C1CCCCC1)C1CCS(=O)(=O)C1 (configuration not stated) | – | – | · | ·
COc1ccc(C(=O)CCS(=O)(=O)c2ccc(F)cc2)cc1OC | – | 6.6 | – | – | CHO-K1 ctr=36;KCNQ1 sel pot=60;KCNQ2 pot confirm=24;Kir2-1 sel=–;KCNQ2 W236L pot=6.0%
O=c1cc(-c2ccccc2)nc2nc(-c3ccco3)[nH]n12 | – | · | · | ·
N/C(Cc1ccc([N+](=O)[O-])cc1)=N\OC(=O)C(c1ccccc1)c1ccccc1 | – | · | · | ·
CC(C)=CCc1c(-c2ccc(O)cc2O)oc2cc3c(c(O)c2c1=O)C=CC(C)(C)O3 | – | · | · | ·
Cc1ccc(CNC(=O)c2ccc(Cn3nc(C)c(Cl)c3C)o2)cc1 | – | · | 48% | –
COc1ccccc1C(=O)Nc1ccnn1C1CCN(C2CCSCC2)CC1 | – | – | · | ·
COc1ccc2c(c1)C(=NNc1ccc(C(=O)O)cc1)c1cc(OC)ccc1-2 | – | 7.5 | – | – | CHO-K1 ctr=–;KCNQ1 sel pot=–;KCNQ2 pot confirm=–;Kir2-1 sel=–
N=c1c2c(-c3ccccc3)c(-c3ccccc3)n(Cc3ccccc3)c2ncn1CCCn1ccnc1 | – | · | – | –
CC(Sc1ccc(Cl)cc1)C(=O)Nc1ccc2c(c1)OCO2 (configuration not stated) | – | – | · | ·
Cc1ccc(C(=O)CC(=O)c2cc(Cl)ccc2O)cc1 | – | 6 | – | – | CHO-K1 ctr=–;KCNQ1 sel pot=–;KCNQ2 pot confirm=27;Kir2-1 sel=–;KCNQ2 W236L pot=–
OC(CNCc1ccccn1)c1ccccc1 (configuration not stated) | – | – | · | ·
CC(C)(C)OC(=O)N1CCC[C@H]1c1nnc(SCc2c(F)cccc2Cl)o1 | – | · | · | ·
CCN(CC)CCN1C(=O)/C(=C\c2ccc(Cl)c([N+](=O)[O-])c2)SC1=Nc1ccc(OC)cc1 | – | · | · | ·
SMILES | KCNQ2 inh | KCNQ2 pot | Kir21 conf inh | HEK293 Tl flux | others
CCCCN1CCc2c1nc1ccc(Br)cc1c2N | – | – | 23.5% | –
O=C(COc1ccc2ccccc2c1)NCC1CCCO1 (configuration not stated) | – | – | · | ·
S=c1nc(-c2ccc(Br)cc2)[nH]c2ccccc12 | – | 26 | – | 452% | CHO-K1 ctr=–;KCNQ1 sel pot=–;KCNQ2 pot confirm=40;Kir2-1 sel=–;KCNQ2 W236L pot=–
FC(F)(F)c1cccc(N2CCc3cn[nH]c32)c1 | – | – | · | ·
OC(COc1c(F)cc(Br)cc1F)CN1CCc2ccccc2C1 (configuration not stated) | – | · | 26% | –
CNS(=O)(=O)c1cc(NC(=O)CCCNC(=O)c2ccc(Cl)cc2)ccc1C | – | · | · | ·
CCOC(=O)c1cnc(-n2nc(C)cc2C)nc1Nc1ccc(C)cc1 | – | – | · | ·
Cc1ccc(NC(=O)NCCN2CCCCC2)cc1C | – | – | · | ·
Cc1cc(C)c2cc(C(=O)N(C)C3CCN(C)CC3)[nH]c2c1 | – | – | · | ·
COc1cccc(CNC(=O)C(=O)NCC2OCCCN2S(=O)(=O)c2cc(C)ccc2C)c1 (configuration not stated) | – | · | · | ·
Cc1c(NC(=O)C(C)OC(=O)/C=C/c2ccc3c(c2)OCO3)c(=O)n(-c2ccccc2)n1C (configuration not stated) | – | · | · | ·
COc1ccc(-c2csc3ncnc(N4CCN(S(=O)(=O)c5cccs5)CC4)c23)cc1 | – | · | · | ·
Fc1ccc(-c2nc3ccccc3[nH]2)cc1 | – | – | · | ·
N=c1c(S(=O)(=O)c2ccccc2)cc2c(=O)n3ccccc3nc2n1CCCN1CCOCC1 | – | – | · | ·
Cc1ccccc1CN(C)CC(=O)NC(C)CCc1ccccc1 (configuration not stated) | -6.6 | – | 34.5% | –
O=C(Nc1cccc(O)c1)c1cc(S(=O)(=O)N2CCCC2)ccc1Cl | – | 5.31 | – | – | CHO-K1 ctr=39.5;KCNQ1 sel pot=–;KCNQ2 pot confirm=–;Kir2-1 sel=–
C=CCSc1cc(C)nc2c(-c3ccccc3)c(C)nn12 | – | · | · | ·
CCOC(=O)C1CCN(C(=O)C2(NC(=O)Nc3ccc(F)cc3F)CCCCC2)CC1 | – | · | · | ·
O=C(Nc1c2c(nn1-c1ccc(F)cc1)CS(=O)C2)c1ccc(Br)o1 (configuration not stated) | – | – | · | ·
COc1ccc(N2CCN(C(=O)c3ccc4c(c3)CCN4S(=O)(=O)c3ccccc3)CC2)cc1 | – | · | · | ·
CC(C)c1ccc(OCC(=O)N2CCc3ccccc3C2)cc1 | – | · | · | ·
CCOCC(=O)Nc1c(C(=O)N2CCN(c3ncccn3)CC2)oc2ccccc12 | – | – | · | ·
Cc1ccccc1NC(=O)COc1ccccc1C | – | · | · | ·
N#Cc1c(N2CCOCC2)nc(N2CCCCC2)c2c1CCN(C1CCCCC1)C2 | – | 10.8 | – | – | CHO-K1 ctr=–;KCNQ1 sel pot=10.4;KCNQ2 pot confirm=16.2;Kir2-1 sel=–;KCNQ2 W236L pot=–
CCN(CC)S(=O)(=O)c1ccc(N2CCOCC2)c(NC(=O)c2ccccc2F)c1 | – | · | · | ·
SMILES | KCNQ2 inh | KCNQ2 pot | Kir21 conf inh | HEK293 Tl flux | others
Cn1cc(CN2CCC(C(=O)N3CCCC3)CC2)c(-c2ccccc2F)n1 | – | · | · | ·
O=C(O)c1ccc(OCC(O)Cn2cnc3ccccc32)cc1 (configuration not stated) | – | – | · | ·
O=C(O)c1ccc(CS(=O)(=O)Cc2ccccc2F)o1 | – | · | · | ·
CCC(C)(C)n1nnnc1C(c1cc2cccc(C)c2[nH]c1=O)N1CCCC1 (configuration not stated) | – | · | · | ·
Oc1ccc(Nc2nc(N3CCCC3)c3ccccc3n2)cc1 | – | · | 47.5% | –
COc1ccccc1-c1c(C)oc2cc(OC(=O)c3ccco3)ccc2c1=O | – | – | 69.5% | –
CC(=O)c1cc2c(=O)c3ccccc3oc2nc1C | – | – | · | ·
COC(=O)c1ccccc1NC(=O)COC(=O)CSc1nnc(N)s1 | – | · | · | ·
c1ccc2c(NCC3CCCO3)nc(N3CCCCC3)nc2c1 (configuration not stated) | – | – | · | ·
CCn1ncc([N+](=O)[O-])c1C(=O)Nc1nc2cccc(C)c2s1 | – | – | · | ·
